# Compounds with a hit are over-represented: about 2.3% of the library has one in this group of screens.
# Abeta rescue = qHTS for compounds that reverse cellular toxicity of Amyloid beta (A-beta) peptide in yeast: Primary Screen; Potency, µM (doses to about 46.1 µM), most hits filed as activators; 0.063% of 410,000 active; AID 1347071, 2019; yeast expressing A-beta42, growth rescue, OD600, 48 h; response scale: 0% DMSO, 100% iron-clioquinol control; note: potency is the fitted concentration of half-maximal effect; nearly all actives have a fitted effect of over 55% in size
#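 Growth rescue measured by 600 nm absorbance after 48 h yeast culture at 30 C with compound. Values normalized between DMSO and an equimolar ferric chloride plus clioquinol control.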
# aSyn yeast inh = qHTS of alpha-syn Inhibitors; AID 652106, 2013; Potency, µM (top dose mostly 46.1 µM), without a hit: top-dose growth rescue (activation), hits mostly activators; 0.14% of 370,000 active; Yeast expressing alpha-synuclein, growth rescue, BacTiter-Glo, 24 h; note: potency is the fitted concentration of half-maximal effect; % of control where 0% means no effect; nearly all actives have a fitted effect of over 65% in size
#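 Readout is rescue of growth in alpha-synuclein-expressing yeast, so inhibitors of toxicity appear as activators. Growth after 24 hr at 30 deg C in galactose medium is quantified by luminescence.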
# CCT modulator = High-Throughput Screening for Modulators of Cytosolic Chaperonin Activity; purified chaperonin ATPase assay, HTRF ADP detection, 30 min; activity change, % (no concentration beside the values), hits read low; 0.3% of 360,000 active; AID 651819, 2012; in the data active = activity change below about -30%; note: % is set by controls: 0 for no effect and ±100 for the full control effect
#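 TRiC at 40 or 20 nM final (batch-dependent) in 30 mM Tris pH 7.4, 100 mM KCl, 5 mM MgCl2, 1 mM DTT, with compound at single 76 uM and 10 uM ATP, 30 min at 37 deg C. ADP detected by HTRF Transcreener, 665/615 ratio.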
# TDP-43 yeast inh = qHTS of TDP-43 Inhibitors; TDP-43 expressing yeast growth rescue, BacTiter-Glo, 24 h; Potency, µM (series often up to 46.1 µM), without a hit: top-dose growth rescue (activation), usual class: activators; 1.8% of 410,000 active; AID 652104, 2013; note: potency is the fitted concentration of half-maximal effect; % of control where 0% means no effect; nearly all actives have a fitted effect of over 50% in size
#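 In this qHTS, compounds that restore growth of yeast expressing TDP-43 appear as activators. Cells (OD600=0.02, galactose medium, raffinose-pregrown) are incubated with compound 24 hr at 30 deg C and growth is quantified by BacTiter-Glo.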
# FUS yeast rescue = qHTS for Suppressors of FUS Proteinopathy: Primary screen using FUS-linked yeast assay. Potency, µM (highest dose often 76.6 µM), most hits filed as activators. 0.24% of 390,000 active. S. cerevisiae FUS-expressing, growth rescue, OD600, 24 h. AID 1347120, 2019;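 note: potency is the fitted concentration of half-maximal effect; plate controls were DMSO vehicle for no effect and reference control for full effect; nearly all actives have a fitted effect of over 55% in size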
#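 Quantitative HTS measuring growth restoration of FUS-toxic yeast. Galactose-induced cells (OD 0.005) were exposed 24hr at 30C to compounds at several concentrations, then absorbance at 600 nm was recorded.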
# MmCpn inh = Inhibitors of TCP-1 ring complex (TRiC) of Methanococcus maripaludis (MmCpn): qHTS. Chaperonin Mm-Cpn (Methanococcus maripaludis). purified Mm-Cpn ATPase, ADP Transcreener TR-FRET. Potency, µM (titrated, usually from 76.9 µM), inactives show top-dose activity, negative = inhibition, most hits filed as inhibitors. AID 504842, 2011. 0.031% of 330,000 active; note: potency is the fitted concentration of half-maximal effect; % is set by controls: 0 for no effect and ±100 for the full control effect; nearly all actives have a fitted effect of over 80% in size
#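 Purified archaeal chaperonin (25 nM final) was preincubated with compound for 10 min at 37°C, then ATP (10 uM final) was added for 30 min at 37°C in Tris pH 7.4/KCl/MgCl2/DTT buffer. ADP was quantified by HTRF Transcreener TR-FRET.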
# The depositor's hits bear a star; i = inactive; ? = inconclusive; . = no result given; ! = a repeat was not active. Unless noted, calls come from the whole dose curve; as a rule, active = well fitted curve in the direction sought with a large enough effect; inconclusive = small, poorly fitted or top-dose-only effect, or another doubt; inactive = no such curve, though single readings can be large; an effect the other way counts as inactive or inconclusive.
SMILES,Abeta rescue,aSyn yeast inh,CCT modulator,TDP-43 yeast inh,FUS yeast rescue,MmCpn inh
Cc1onc(-c2ccccc2)c1C(=O)OCC(=O)Nc1ccc2c(c1)OCO2,i,-2%,-43*,13%,i,-1%
COC(=O)c1ccccc1NC(=O)CCS(=O)(=O)c1nc(-c2ccc3c(c2)OCO3)cc(C(F)(F)F)n1,i,.,.,0%,i,.
O=C(CSc1nnc(-c2ccccc2)n1-c1ccc(Cl)cc1)Nc1ccccc1-c1ccccc1,.,.,.,.,8.9µM*,.
COc1ccc(S(=O)(=O)N2CCN(C(=O)c3ccco3)CC2)c(C)c1C,i,1%,0,22µM*,i,?
Cc1ccc(-c2nnc(C3CCN(S(=O)(=O)c4ccc(C)c(C)c4)CC3)o2)cc1,i,.,.,?,i,.
COc1ccc(C(=S)N2CCOCC2)cc1OC(=O)c1ccc([N+](=O)[O-])cc1[N+](=O)[O-],i,7%,2,22µM*,i,3%
CCOc1ccc(C(=O)NCC(=O)N2CCN(Cc3ccccc3)CC2)cc1,i,-12%,-2,-5%,i,4%
COc1ccc(OC)c(N(CC(=O)N2CCN(c3cc(Cl)ccc3C)CC2)S(C)(=O)=O)c1,i,2%,3,-20%,28µM*,-1%
CCC(C)NC(=O)CNC(=S)N(Cc1ccccc1)Cc1cccnc1 (stereo not given),i,9%,2,15%,.,2%
CSc1ccccc1-c1nc(-c2ccncc2)no1,i,14%,1,14µM*,i,-8%
CCS(=O)(=O)N1Cc2ccccc2CC1C(=O)Nc1cccc(OC)c1 (stereo not given),i,6%,-49*,-10%,i,-5%
CC1(OC(=O)C2CCCC2)C(=O)C=C2C=C(c3ccsc3)N(C3CCCCC3)C=C2C1=O (stereo not given),i,-16%,-2,10µM*,i,-1%
CC(=O)NC(Cc1c(F)c(F)c(F)c(F)c1F)C(=O)NCC(N)C(=O)c1ccccc1 (stereo not given),.,-2%,.,.,.,.
O=c1[nH]c2c(-c3nc(-c4ccc(Cl)cc4)cs3)c(O)cn2c2ccccc12,.,-1%,.,.,.,.
O=C1C=C(c2ccc3ccccc3c2)C[C@@H](c2ccc(Cl)cc2)C1,i,12%,1,15%,i,0%
O=C(O)c1ccc(-c2ccc(O)c(F)c2)cc1,i,12%,-2,16µM*,i,1%
CC(NS(=O)(=O)OCC(Cl)(Cl)Cl)c1ccc(Br)cc1 (stereo not given),i,-1%,-3,35µM*,i,1%
N=c1nc(N)nc2n1NC(c1ccc(F)cc1)=CS2,i,13µM*,0,11µM*,i,1%
Clc1ccc(-c2cc3ccccc3nc2N2CCOCC2)cc1,i,10%,0,18µM*,i,0%
CSc1ccc(CNC(=O)CCn2ccc3cc(S(=O)(=O)N4CCC(C)CC4)ccc32)cc1,i,.,.,22%,?,.
CN(CCc1ccccc1)C(c1ccnc2ccccc12)c1nnnn1-c1ccc2c(c1)OCCO2 (stereo not given),i,1%,1,35µM*,?,.
CC1CCCCC1NC(=S)Nc1ccc(SC(F)F)cc1 (stereo not given),?,-29%,-1,20µM*,i,1%
COc1ccc(-c2nc(CCNC(=O)c3ccccc3)cs2)cc1OC,i,.,.,?,i,.
N#Cc1cn(CCOc2ccccc2F)c2ccccc12,?,?,1,?,i,1%
Fc1ccc(Nc2nc(SCc3cccc(F)c3)nc3ccccc23)cc1,i,.,.,?,i,.
SMILES,Abeta rescue,aSyn yeast inh,CCT modulator,TDP-43 yeast inh,FUS yeast rescue,MmCpn inh
CC(C)C[C@H](N)c1nnc(SCC(=O)Nc2ccc(Br)cc2)o1,i,0%,1,-18%,i,1%
O/N=C(\COc1ccccc1O)c1ccccc1,?,0%,-4,8%,i,1%
O=C(CCCc1ccccc1)NCCCN1CCOCC1,i,7%,-2,0%,.,3%
COc1ccc(OC)c(C(=O)COC(=O)c2ccc([N+](=O)[O-])o2)c1,i,-37%,-1,22µM*,i,-2%
COc1ccccc1C(=O)Nc1ccccc1C(=O)OCc1cc(=O)n2ccsc2n1,i,.,.,-3%,i,.
Cc1ccc(C2C=C(c3ccccc3OC(F)F)Nc3ncnn32)cc1 (stereo not given),i,12%,-3,13µM*,.,-2%
COc1ccc(NC(=O)CSc2nc(-c3cccc(C)c3)[nH]c2-c2ccccc2)cc1OC,i,.,.,1%,i,.
Cc1nn(CCC(=O)NNC(=O)NCc2ccccc2)c(C)c1[N+](=O)[O-],.,.,.,.,i,.
O=C(NN=C(c1ccccc1)c1ccccn1)c1ccccc1,i,-21%,-1,15%,.,1%
CCN(CC)C(=O)CC[C@@H]1CC[C@]2(CCCN(Cc3cccs3)C2)O1,.,.,.,.,i,.
CCN(CC)c1ccc(NC(=O)CSc2nnc(SCc3ccc(Cl)cc3)s2)cc1,.,.,.,.,i,.
Cc1ccc(NP(=O)(c2ccc(N(C)C)cc2NC(=O)c2cccs2)N2CCOCC2)cc1Cl (stereo not given),i,14%,0,-8%,4µM*,1%
COc1ccc(/C=N/NC(=O)C[n+]2ccccc2)c(OC)c1OC,i,22µM*,-2,17%,i,1%
COc1ccc(C(c2nnnn2C(C)(C)C)N2CCN(c3nc4ccccc4s3)CC2)cc1 (stereo not given),i,0%,-2,18%,i,1%
O=c1ccc(-c2ccccc2)nn1Cc1ccc(F)cc1Cl,i,20%,1,32µM*!,i,2%
COc1ccc(-c2cc(C(=O)O)sc2C)cc1,i,2%,0,22µM*,i,-7%
COc1ccc([C@H]2CC(=O)C=C(c3cccc(Br)c3)C2)cc1OC,i,15%,-1,35µM*,?,-3%
Clc1cccc(-c2cc3nc(NCCOc4ccccc4)ccn3n2)c1,i,1%,-29,-28%,i,.
O=C(O)c1ccc(Nc2nc(-c3ccccc3)nc3ccccc23)cc1,i,-18%,0,22µM*,i,-3%
C/C(=N/NC(N)=S)c1cc2ccc(O)cc2oc1=O,11µM*,-6%,-4,20%,i,2%
